S2 tox = Viability Counterscreen for Primary qHTS for Inhibitors of ATXN expression; S2 cells (HEK-293 line with an ATXN2-luciferase reporter) viability, CellTiter-Fluor protease fluorescence, 24 h; Potency, µM (top dose mostly 56.7 µM), usual class: cytotoxic; 0.49% of 400,000 active; AID 651635, 2014; also: nearly all actives have a fitted effect of over 40% in size
Nrf2 ARE act = qHTS of Nrf2 Activators; 0.31% of 410,000 active; AID 624171, 2012; AREc32 ARE-luciferase reporter (MCF7-derived line), luminescence, 24 h; Potency, µM (series often up to 46.1 µM), hits mostly activators; also: nearly all actives have a fitted effect of over 65% in size
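Each well held 1000 AREc32 cells, which were incubated with compound for 24 hr at 37 deg C after overnight attachment, and ARE reporter activity was quantified by firefly luciferase luminescence.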
A549 viability = Nrf2 qHTS screen for inhibitors: counterscreen for cytotoxicity. Potency, µM (top dose mostly 46 µM), actives largely listed as inhibitors. 0.16% of 390,000 active. A549 ARE-Fluc cells, CellTiter-Fluor viability, 18-24 h. AID 504648, 2011
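A549 ARE_Fluc cells in 5% FBS OPTI-MEM were exposed to compounds in concentration-response for 18-24 h at 37 deg C. Viability was read by CellTiter-Fluor fluorescence (Ex 405/Em 525) after 30 min, before the luciferase read.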
ATXN2 expr inh = Primary qHTS for Inhibitors of ATXN expression; HEK-293 ATXN2-luciferase reporter, luminescence, 24 h; Potency, µM (titrated, usually from 57 µM), hits mostly inhibitors; 0.72% of 360,000 active; AID 1745845, 2022; also: nearly all actives have a fitted effect of over 55% in size
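ATXN2-luciferase reporter cells (luciferase flanked by upstream and downstream ATXN2 gene portions) were treated 24 h at 37 °C with compounds at up to 57 uM. SteadyGlo luminescence gave expression; GF-AFC fluorescence gave viability.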
Nrf2 inh = Nrf2 qHTS screen for inhibitors; A549 ARE-Fluc reporter, luciferase luminescence, 18-24 h; Potency, µM (titrated, usually from 46 µM), usual class: inhibitors; 2.1% of 360,000 active; also: nearly all actives have a fitted effect of over 60% in size
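A549 ARE_Fluc cells, 5000/well, 5% FBS OPTI-MEM; compounds in dose-response, 18-24 h at 37 °C/5% CO2; CellTiter-Fluor viability read (Ex 405/Em 525), then BugLite luciferase luminescence = Nrf2 activity.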
Large screens that a line does not name were inactive. Shown are actives, neighbours in structure and some others; about 2.9% of the full set was active somewhere. Calls follow the shape of the dose curve; as a rule, active = well fitted curve in the direction sought with a large enough effect; inconclusive = small, poorly fitted or top-dose-only effect, or another doubt; inactive = no such curve, though single readings can be large; an effect the other way counts as inactive or inconclusive.

C[C@@H]1CCCCO[C@@H](CN(C)Cc2ccc(C(F)(F)F)cc2)[C@@H](C)CN([C@H](C)CO)C(=O)c2cc(N(C)C)ccc2O1	S2 tox 22.4µM, ATXN2 expr inh inconclusive (no result: A549 viability, Nrf2 inh)
N#CSC(c1ccccc1)c1nc2ccccc2[nH]c1=O (stereo not drawn)	Nrf2 ARE act inconclusive
N=c1ccn(CC(=O)c2ccc(-c3ccccc3)cc2)cc1	A549 viability inconclusive, ATXN2 expr inh 2.99µM, Nrf2 inh 7.31µM
O=C(c1ccc(NS(=O)(=O)c2cccc(F)c2)cc1)N1CCCCC1	Nrf2 inh inconclusive
CC(=NNC(=S)N1CCN(c2ccccn2)CC1)c1nccs1	S2 tox inconclusive, ATXN2 expr inh inconclusive, Nrf2 inh 13µM
Cc1ccc(-c2ccc(CN3C(C)C(=O)N(Cc4cn(CCC5OCCO5)nn4)CCS3(=O)=O)cc2)cc1 (stereo not drawn)	none (no result: A549 viability, Nrf2 inh)
Cc1cccc(CCNC(=O)CCc2c(C)nc3c(c(C)nn3-c3ccccc3)c2C)c1	Nrf2 inh 23.1µM
CN(C)S(=O)(=O)c1ccc2nc(NC(=O)c3cccnc3)sc2c1	Nrf2 inh inconclusive
C#CCOCCOCCOCCNc1nc(N2CCN(C(=O)CCCCCCCCCCNC(=O)Cn3cc(CCCCCN)nn3)CC2)nc(N2CCN(C(=O)CCCCCCCCCCNC(=O)[C@H]([C@@H](C)CC)n3cc(CCCCCN)nn3)CC2)n1	S2 tox 22.4µM, A549 viability inconclusive, ATXN2 expr inh inconclusive, Nrf2 inh inconclusive
CC(=O)CC(=O)[C@@]1(O)CC[C@@H]2[C@@H]3C=C(C)C4=CC(=O)CC[C@@H]4[C@H]3CC[C@]21C	none (no result: Nrf2 ARE act, A549 viability, ATXN2 expr inh, Nrf2 inh)
COc1ccc2nc(NC(=O)c3nc(S(=O)(=O)Cc4ccccc4F)ncc3Cl)sc2c1	Nrf2 ARE act 10µM, A549 viability inconclusive (no result: S2 tox, ATXN2 expr inh)
COC(=O)c1cc(N2C(=O)C3C4C=CC(CC4)C3C2=O)ccc1Cl (stereo not drawn)	none
CCN1CCN(S(=O)(=O)c2ccc(Cl)c(C(=O)NCCc3ccccc3)c2)CC1	Nrf2 inh inconclusive
COc1ccc(S(=O)(=O)NCCCCC(=O)O)cc1C(=O)O	Nrf2 inh 16.4µM
Cn1cnnc1Sc1nc([N+](=O)[O-])nn1C	none (no result: ATXN2 expr inh)
CCC(CC)c1nnc(NC(=O)c2cccc(S(=O)(=O)N3CCc4ccccc43)c2)s1	Nrf2 inh 20.6µM
Cc1nc2ccc(NS(=O)(=O)c3ccc(Br)cc3)cc2s1	Nrf2 inh 15µM (no result: ATXN2 expr inh)
O=C(c1ccc(Cn2cc(Cl)c([N+](=O)[O-])n2)cc1)N1CCN(Cc2ccccc2)CC1	Nrf2 inh 20.6µM (no result: ATXN2 expr inh)
O=C(OCc1ccccc1)c1cccc(-c2nnn(Cc3ccccc3)n2)c1	Nrf2 inh inconclusive
O=C1NC[C@H](Cc2ccccc2)N(C[C@@H]2CCCN2C[C@H](Cc2ccccc2)N2C[C@H](Cc3ccccc3)N(CC3CCCCC3)C(=O)C2=O)C1=O	ATXN2 expr inh inconclusive (no result: S2 tox, A549 viability, Nrf2 inh)
COc1ccccc1Nc1nn2c(=O)c3ccc(C(=O)NCc4cccs4)cc3nc2s1	A549 viability 7.3µM (no result: S2 tox, ATXN2 expr inh, Nrf2 inh)
Cn1c(CCCOc2ccc(Cl)cc2Cl)nnc1SCC(=O)Nc1nccs1	none
O=C(O)c1ccc(Nc2cc(Cl)c3nonc3c2[N+](=O)[O-])cc1	S2 tox inconclusive
Cc1cc(C)cc(C(=O)NCCc2csc(-c3ccc(C(F)(F)F)cc3)n2)c1	none (no result: S2 tox, ATXN2 expr inh, Nrf2 inh)
CC(=O)NC12CC3CC(C1)CC(C(=O)Nc1nccs1)(C3)C2	none
COc1ccc(C(=O)/C(C#N)=N/Nc2cccc([N+](=O)[O-])c2)cc1	S2 tox 11.2µM, Nrf2 ARE act inconclusive, A549 viability inconclusive, Nrf2 inh 23.1µM (no result: ATXN2 expr inh)
CCSC1=C(C#N)C(c2cccs2)C(C(=O)OC)=C(C)N1 (stereo not drawn)	A549 viability inconclusive, Nrf2 inh 23µM
CC(=O)Nc1ccc(S[C@@H](CCN2CC[C@H](C(C)(C)C)CCC2=O)c2ccccc2)cc1	S2 tox 32µM, ATXN2 expr inh inconclusive, Nrf2 inh inconclusive
CCc1ccc(-c2nc(CSCC(=O)N3CCN(c4ncccn4)CC3)c(C)o2)cc1	ATXN2 expr inh inconclusive, Nrf2 inh 21µM
CN(Cc1ccccc1)C(=O)c1cccc(NC(=O)Cc2ccc(NC(=O)C3CCCN(C(=O)CCc4ccccc4)C3)cc2)c1 (stereo not drawn)	Nrf2 inh inconclusive
COC(=O)/C=C/C(=O)N1CCN(c2ccccc2C)CC1	S2 tox inconclusive, Nrf2 ARE act inconclusive
O=C1NC[C@H](Cc2ccccc2)N(C[C@H]2CCCN2C[C@H](Cc2ccccc2)N2C[C@H](Cc3ccccc3)N(CC3CCCCC3)C(=O)C2=O)C1=O	S2 tox 18µM, A549 viability inconclusive, ATXN2 expr inh inconclusive, Nrf2 inh inconclusive
CCOC(=O)C1CCCN(Cc2nc(N)nc(Nc3ccc(Cl)cc3)n2)C1 (stereo not drawn)	Nrf2 inh 26µM
CCc1[nH]c(=O)[nH]c1C(C)S(=O)(=O)c1ccc(C)cc1 (stereo not drawn)	none

High-throughput results as filed in PubChem BioAssay.
